In PubChem BioAssay AID485294 (National Center for Advancing Translational Sciences (NCATS), 2010):
Among all 370,000 compounds or so, about 150 (0.041%) were called active. Where a call stands in place of a potency, no number is given. Roughly 14% stayed inconclusive and do not appear here. This is one part of a sample in which actives are shown more often than they occur. The call rests on the fitted dose curve; in most records, active means well fitted inhibition curve with a large enough effect; inconclusive means small, poorly fitted or top-dose-only effect; inactive means flat fitted curve, though single readings scatter.
Further: nearly all actives have a fitted effect of over 25% in size.
Potency means the concentration at half of the fitted maximal effect.

The compounds below were run against Beta-lactamase (Escherichia coli (strain K12)) (UniProt P00811) (assay: qHTS Inhibitors of AmpC Beta-Lactamase (assay with detergent)). Conditions: AmpC hydrolysis of nitrocefin, absorbance 480 nm, 0.01% Triton; series mostly up to 114 µM.
Sequence of Beta-lactamase (Escherichia coli (strain K12)) (P00811 whole entry, looked up): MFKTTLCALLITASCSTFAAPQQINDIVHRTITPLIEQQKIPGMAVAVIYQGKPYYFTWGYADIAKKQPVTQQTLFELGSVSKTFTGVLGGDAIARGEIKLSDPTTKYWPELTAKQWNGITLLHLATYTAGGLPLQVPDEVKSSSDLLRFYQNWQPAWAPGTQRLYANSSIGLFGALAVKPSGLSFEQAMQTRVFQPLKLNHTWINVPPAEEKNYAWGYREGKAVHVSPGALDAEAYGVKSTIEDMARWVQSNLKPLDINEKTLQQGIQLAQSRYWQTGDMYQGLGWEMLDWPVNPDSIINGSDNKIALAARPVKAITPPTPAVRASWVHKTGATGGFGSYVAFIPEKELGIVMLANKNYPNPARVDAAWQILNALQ
Description: NIH Molecular Libraries Probe Production Network [MLPCN] NIH Chemical Genomics Center [NCGC] Assay Provider: Professor Brian Shoichet, UCSF Assay Overview: This aggregation profiling approach exploits the sensitivity of aggregate formation to detergent. Inhibition of b-lactamase is measured in the presence and absence of 0.01% Triton X-100. This particular assay had the prescence of 0.01% Triton X-100. See Pubchem assay "Promiscuous and Specific Inhibitors of AmpC Beta-Lactamase (assay without detergent)" for related screen. Compounds that inhibit only in the absence of detergent are considered likely promiscuous aggregators. A screen of 1,030 compounds was performed in Brian Shoichet's lab in 96-well format. AmpC activity was measured by following the absorbance at 480 nm. Nitrocefin is a chromogenic substrate: while nitrocefin is yellow (lmax 390 nm), the product of its hydrolysis is red (lmax 486 nm, 17,000 M-1). AmpC beta lactamase was provided by Shoichet Lab, UCSF.
Buffer: 20 mM phosphate buffer, pH 7.0 Triton X-100: No Detergent screen: 0.0001%, Detergent screen: 0.01%. Reagents/Controls: Buffer in columns 3 and 4 as negative control (no enzyme). 5.3 nM AmpC in columns 1, 2, 5-48. Titration of UCSF compound 9 control (from 10 mM, then 1:2) pin-transferred to column 2. Column 1 is neutral (100% activity). Assay Steps: Six uL of reagents were dispensed to 1536-well Greiner black clear bottom plates. Compounds and controls (23 nL) were transferred via Kalypsys PinTool. The plates were incubated for 15 min at room temperature, and then 2 uL of 800 uM solution of nitrocefin was added to start the reaction. The plates were immediately transferred to and read every 20 seconds for 4 min on ViewLux (Perkin-Elmer) High-throughput CCD imager using 480 nm absorbance protocol. During dispense, reagent bottles were kept submerged into 4 deg C water bath. Keywords: NIH Roadmap, MLSCN, MLI, MLSMR, qHTS, NCGC, AmpC Beta-Lactamase, Aggregation
With `O=c1cc2nc(-c3ccccc3)nc(SCCOc3ccc(Cl)cc3)n2[nH]1` the Potency was “inactive”.
With `Cc1ccc(CNS(=O)(=O)c2ccc(-c3cc(C(F)(F)F)on3)s2)cc1` the Potency was “inactive”.
In the case of `COc1cc2nc(SCc3ccc(F)cc3)n3nc(CCn4c(C)nc5ccccc54)nc3c2cc1OC`, the Potency is reported as “inactive”.
For `CCCN(CCC)C(=O)C(Cc1ccccc1)NS(=O)(=O)c1ccc2c(c1)c(=O)n(C)c(=O)n2C` (configuration not stated), the Potency was “inactive”.
For `COc1ccc(CCC(=O)NCCc2csc(-c3ccc(Cl)cc3)n2)cc1`, the Potency was “inactive”.
In the case of `Fc1ccc(CSc2nc(NCc3ccccc3)c3ccccc3n2)cc1`, the Potency is reported as “inactive”.
`COc1ccc(Cl)cc1-n1c(CCC(=O)O)ccc1-c1ccc(C)cc1` was tested, and the Potency was “inactive”.
With `COc1ccc(-c2nc3ccccc3s2)cc1NC(=O)COc1ccccc1C` the Potency was “inactive”.
`Cc1nnc(N2CCCC(C(=O)NCCN(C)C)C2)c2nn(-c3ccccc3)c(C)c12` (configuration not stated) was tested, and the Potency was “inactive”.
In the case of `Cc1nn(Cc2ccc(F)cc2)c(C)c1NC(=O)c1cc(CC(C)C)on1`, the Potency is reported as “inactive”.
For `CSc1ccc(CCNC(=O)c2cc(C)nc3c2c(C)nn3-c2cccc(F)c2)cc1`, the Potency was “inactive”.
With `Cc1ccc(OCCSc2nc(-c3cccs3)nc3cc(=O)[nH]n23)cc1Cl` the Potency was “inactive”.
In the case of `Cn1c(C(=O)Nc2cccc(C(F)(F)F)c2)cc2c(=O)n3ccccc3nc21`, the Potency is reported as “inactive”.
With `CC(C)(C)c1ccc(S(=O)(=O)N2CCN(C(=O)c3cc(-c4ccc(Br)cc4)n[nH]3)CC2)cc1` the Potency was “inactive”.
`CCOC(=O)c1ccc(N2C(=O)c3n[nH]c(C)c3C2c2ccc(O)c(OC)c2)cc1` (configuration not stated) was tested, and the Potency was “inactive”.
In the case of `CC1=C(c2ccc(C)cc2)S(=O)(=O)NC1=NCCCN1CCN(c2cc(C)ccc2C)CC1`, the Potency is reported as “inactive”.
For `COc1ccccc1-c1cc2nc(C)c(CCC(=O)NC3CCCCC3)c(C)n2n1`, the Potency was “inactive”.
`CCc1ccccc1NC(=O)CSc1nnc([C@@H](NC(=O)OC(C)(C)C)C(C)C)o1` was tested, and the Potency was “inactive”.
For `COc1ccccc1C(=O)Nc1c(C(=O)Nc2ccc(C)cc2)oc2ccccc12`, the Potency was “inactive”.
`CCOc1cccc(NC(=O)CSc2ncc(-c3ccc(Cl)cc3)[nH]2)c1` was tested, and the Potency was “inactive”.
`O=C(Cn1c(=O)n(-c2ccc(F)cc2)c(=O)c2sccc21)Nc1cccc(C(F)(F)F)c1` was tested, and the Potency was “inactive”.
In the case of `Cc1ccccc1C(=O)O`, the Potency is reported as “inactive”.
With `CC(C)c1ccc(C2CC(=O)N3CN(C4CCCCC4)CSC3=C2C#N)cc1` (configuration not stated) the Potency was “inactive”.
In the case of `COCCn1c(CCC(=O)Nc2cc(C)ccc2C)nc2cccnc21`, the Potency is reported as “inactive”.
For `Cc1ccc(S(=O)(=O)N2CCc3cc(C(=O)Nc4ccc(Cl)cc4C)ccc32)cc1`, the Potency was “inactive”.
In the case of `Cc1ccc(C)c(S(=O)(=O)c2nnn3c2nc(N2CCOCC2)c2sccc23)c1`, the Potency is reported as “inactive”.
For `CCOC(=O)c1ccc(NC(=O)CSc2nc3c([nH]c4ccccc43)c(=O)n2C)cc1`, the Potency was “inactive”.
For `COc1ccc(-c2nc3nc(C)cc(C)n3c2Nc2c(C)cccc2C)cc1`, the Potency was “inactive”.
`CN1C(=O)/C(=C\c2cc(Br)cs2)c2ccccc21` was tested, and the Potency was “inactive”.
`CCOc1ccc(-c2cc3nc(C4CCN(C(=O)OC(C)(C)C)CC4)c(C(=O)Nc4ccc(C(=O)OC)cc4)cn3n2)cc1` was tested, and the Potency was “inactive”.
In the case of `O=C(COc1ccccc1)NCc1ccc2c(c1)CCN2C(=O)c1ccc(F)cc1`, the Potency is reported as “inactive”.
For `CC(C)c1cc(CN2CCOCC2)cc(C(C)C)c1O`, the Potency was “inactive”.
In the case of `Cc1oc2c(c1C(=O)Nc1ccc(F)c(F)c1)C1=NCCN1C=N2`, the Potency is reported as “inactive”.
`CN1C(=O)/C(=N/OC(=O)c2ccccc2Br)c2ccccc21` was tested, and the Potency was 35.5 µM (active).
In the case of `Cc1ccc2c(=O)c(C(=O)c3ccc(Cl)cc3)cn(CC(=O)NC3CCCCC3)c2n1`, the Potency is reported as “inactive”.
With `CCOC(=O)c1c(C)oc2nc(C)nc(N3CCN(c4ccc(OC)cc4)CC3)c12` the Potency was “inactive”.
With `Cc1ccc(NC2=C(Cl)C(=O)OC2OC(=O)c2ccccc2C)cc1` (configuration not stated) the Potency was 6.31 µM (active).
In the case of `CCC(=O)Nc1ccc2nc(SCC(=O)N3CCc4ccccc43)sc2c1`, the Potency is reported as “inactive”.
In the case of `Cc1ccc(CNC(=O)CCc2c(C)nn(-c3ccc(N4CCCC4)nn3)c2C)cc1`, the Potency is reported as “inactive”.
With `CCOC(=O)c1c(NC(=O)c2ccc(S(=O)(=O)N(CC)CC)cc2)sc2c1CCCCC2` the Potency was “inactive”.
For `COc1ccc(NS(=O)(=O)c2ccc(N3CCOCC3)c(NC(=O)c3ccccc3Br)c2)cc1`, the Potency was “inactive”.
For `COc1ccc(CCNc2ncnc3onc(-c4ccc(Cl)cc4)c23)c(OC)c1`, the Potency was “inactive”.
With `CCc1cc2c(cc3c(=O)n(CC(=O)NCCc4ccc(OC)c(OC)c4)ncn32)s1` the Potency was “inactive”.
With `CCn1c2ccccc2c2nnc(N3CCN(c4cc(C)ccc4C)CC3)nc21` the Potency was “inactive”.
In the case of `COc1ccc(C2CC(=O)N(Cc3ccccc3C)c3c2c(C)nn3-c2nc(C)cc(C)n2)c(OC)c1` (configuration not stated), the Potency is reported as “inactive”.
`Cc1ccc(NC(=O)c2cc(S(=O)(=O)NCCC3=CCCCC3)ccc2F)cc1C` was tested, and the Potency was “inactive”.
With `C[C@@H](NC(=O)OC(C)(C)C)c1nnc(S(=O)(=O)Cc2ccccc2)o1` the Potency was 8.91 µM (active).
With `COc1ccccc1CNC(=O)CCn1c(=O)c2ccccc2n(CC(=O)Nc2cccc(Cl)c2)c1=O` the Potency was “inactive”.
With `CCN(C(=O)c1sc2cc(OC)ccc2c1Cl)c1ccccc1` the Potency was “inactive”.
For `COC(=O)CN1C(=O)CSc2ccc(S(=O)(=O)Nc3cc(C)ccc3C)cc21`, the Potency was “inactive”.
For `Cc1cccc(N2CCN(C(=O)c3oc(=O)c4ccccc4c3-c3ccccc3)CC2)c1C`, the Potency was “inactive”.
With `COc1ccc(N2C(=O)CSC23C(=O)N(Cc2cccc(F)c2)c2ccccc23)cc1Cl` (configuration not stated) the Potency was “inactive”.
With `CC1CCC(N2CC(=O)N(CCC3=CCCCC3)C(c3ccc(F)cc3)C2=O)CC1` (configuration not stated) the Potency was “inactive”.
For `Cc1cc(Nc2cccc(C(F)(F)F)c2)nc2ccc(NC(=O)c3ccc(=O)[nH]c3)cc12`, the Potency was “inactive”.
With `CCOc1ccc(Nc2c(S(=O)(=O)c3ccccc3)cnc3ccccc23)cc1` the Potency was “inactive”.
In the case of `Cc1ccc(Nc2c(-c3ccc(N(C)C)cc3)nc3nc[nH]n23)cc1`, the Potency is reported as “inactive”.
With `Cc1cccc(NC(=O)Cn2c(C(F)(F)F)nc3ccccc32)c1C` the Potency was “inactive”.
`COc1ccc(/C=C/c2nc(C#N)c(NCc3ccc(F)cc3)o2)cc1OC` was tested, and the Potency was “inactive”.
`CC(=O)N1CCCc2cc(S(=O)(=O)Nc3ccc(Cl)cc3F)ccc21` was tested, and the Potency was “inactive”.
With `O=C(CN1C(=O)COc2ccc(S(=O)(=O)N3CCCCCC3)cc21)N1CCN(c2cccc(C(F)(F)F)c2)CC1` the Potency was “inactive”.
In the case of `CCCCN(CC)CCCNC(=O)c1nn(C)c2c1CS(=O)(=O)c1ccccc1-2`, the Potency is reported as “inactive”.
For `CCOc1ccc(CNC(=O)CCc2c(C)nn(-c3ccc(N4CCCCC4)nn3)c2C)cc1`, the Potency was “inactive”.
